Bioassay records from PubChem.
Tb PFK block = inhibitors of T. brucei phosphofructokinase; actives 0.17% (n = 330,000); T. brucei PFK, ADP-Glo luminescence; Potency, µM (doses to about 57.5 µM), actives largely listed as inhibitors; note: nearly all actives have a fitted effect of over 60% in size
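Activity is normalized to no-enzyme wells (full inhibition) and 1.25 nM enzyme wells (no inhibition). Reaction: 0.5 mM F6P, 0.1 mM ATP, 45 min RT, ADP-Glo luminescence; concentration-response curves fitted and classed by quality.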
Pin1 inh = blocks the human prolyl isomerase Pin1 | Q13526 | Pin1 FP peptide displacement, HiFluor488, 10 min | Potency, µM (titrated, usually from 115 µM), hits mostly inhibitors | actives 0.009% (n = 390,000) | AID 504891; active = well fitted inhibition curve with a large enough effect in the polarisation, with a control signal flat, not every such curve was filed as active; inconclusive = small, poorly fitted or top-dose-only effect, or effect the other way, or a change in a side signal; inactive = no such curve, though single readings can be large or run the other way; the % refers to the polarisation
Target sequence (Q13526 whole entry, looked up): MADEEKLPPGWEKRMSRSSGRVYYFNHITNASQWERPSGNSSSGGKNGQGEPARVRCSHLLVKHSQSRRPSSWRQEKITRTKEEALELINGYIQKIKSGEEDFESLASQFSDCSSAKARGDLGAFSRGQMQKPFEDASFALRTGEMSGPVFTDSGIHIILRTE
GLP-1R agonist = agonists of human GLP-1 receptor | HEK293 GLP-1R CRE-luciferase, luminescence, 4-6 h; cells express a hypersensitive GLP-1R form | actives 0.007% (n = 380,000) | Potency, µM (highest dose often 45.6 µM), hits mostly activators | P43220 | AID 624172
PGK inhibitor = T. brucei PGK inhibition; Potency, µM (highest dose often 57.5 µM), most hits filed as inhibitors; actives 0.043% (n = 380,000); PGK/GAPDH coupled, Kinase-Glo luminescence, 60 min; note: nearly all actives have a fitted effect of over 60% in size
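Recombinant glycosomal PGK reaction used 1,3-bisphosphoglycerate generated in-well by GAPDH (100nM final) in 100mM TEA pH 7.6, 5mM MgCl2, 0.01% Tween-20. After 60 minutes at room temperature, ATP was read by Kinase-Glo Plus luminescence end-point.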
GLP1R cytotox = cytotoxic in the GLP-1 receptor inverse agonist counter-screen | Potency, µM (series often up to 38.3 µM), hits mostly inhibitors | HEK293 cAMP-luciferase reporter cells, luminescence, 24 h | actives 0.13% (n = 410,000);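 note: loss of luciferase light is scored as toxicity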
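Here, cytotoxicity is scored as loss of luminescence. The MLSMR collection was tested on cells seeded in medium containing 10% Nu serum, with a 24 hr compound exposure preceded by 12 hours of culture.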
GLP-1R inv ag = acts as inverse agonist at human GLP-1 receptor. P43220. Potency, µM (titrated, usually from 38.3 µM), actives largely listed as inhibitors. HEK293 GLP-1R CRE-luciferase, luminescence, 24 h; GLP-1R form is constitutively active. AID 624417. actives 1.6% (n = 410,000); note: nearly all actives have a fitted effect of over 55% in size
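Seeding at 200 cells/uL, 12 h culture, 24 hr compound treatment, then luciferase reagent and a luminescence read; cells are HEK293 stably expressing a constitutively active GLP-1R plus cAMP-responsive luciferase.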
Large screens that a line does not name were inactive. In the library only some 1.8% were active in any assay of this set; here they are far more common. Unless noted, calls come from the whole dose curve; as a rule, active = well fitted curve in the direction sought with a large enough effect; inconclusive = small, poorly fitted or top-dose-only effect, or another doubt; inactive = no such curve, though single readings can be large; an effect the other way counts as inactive or inconclusive.

CCc1ccc(/C(C)=N/NC(=O)CNC(=O)/C=C/c2ccco2)cc1	PGK inhibitor 14µM (no result: Tb PFK block, Pin1 inh)
O=C(/C=C/Nc1ccccc1)c1ccc(Cl)cc1Cl	GLP-1R inv ag 11.2µM
CN(C)c1ccc(/C=C/c2nc3ccccc3c(=O)[nH]2)cc1	GLP-1R inv ag inconclusive
COc1ccc2c(c1)NC(c1ccc(Cl)cc1)=NC(c1cccs1)=N2	none (no result: Tb PFK block, GLP-1R agonist, PGK inhibitor)
CCCNC(=O)c1ccc2nc(-c3ccccc3)c(-c3ccccc3)nc2c1	Pin1 inh inconclusive, GLP-1R inv ag 3.55µM
CCCCOC(=O)c1ccc(NC(=O)c2cnc3ccc(C)cn3c2=O)cc1	none (no result: Tb PFK block, GLP-1R agonist)
CCOC(=O)c1cc(-c2ccccc2)n(-c2cccc(C(=O)Nc3ccc(OCC)cc3)c2)c1C	Pin1 inh inconclusive, GLP-1R inv ag 5.01µM (no result: Tb PFK block, GLP-1R agonist)
COc1ccc(C(C(=O)Nc2ccc3c(c2)OCO3)N(C)C(=O)Cc2c[nH]c3ccccc23)cc1 (stereo not given)	GLP-1R inv ag 2.2µM
Cc1ccc(S(=O)(=O)Nc2ccc3c4c(cccc24)CC3)c(C)c1	GLP-1R inv ag inconclusive (no result: Tb PFK block)
O=C1c2cccc3c2[C@@H](CCC3)CN1[C@@H]1CN2CCC1CC2	none (no result: Tb PFK block, Pin1 inh, PGK inhibitor, GLP1R cytotox, GLP-1R inv ag)
CC(=O)Nc1ccc(CN2CCc3c([nH]c4ccccc34)C2C(C)(C)C)cc1 (stereo not given)	GLP-1R inv ag inconclusive
C=CCNC(=S)Nc1cc(C)ccn1	GLP1R cytotox inconclusive, GLP-1R inv ag 10µM
CCC(CC)c1nn2c(=O)cc(COc3ccc(NC(=O)c4cccc(C)c4)cc3)nc2s1	Pin1 inh inconclusive (no result: Tb PFK block)
CCOC(=O)C(=NCCOC)NNc1cc(Cl)ccc1Cl	Pin1 inh inconclusive, GLP-1R inv ag 2.8µM
O=C(NCc1ccc(Cl)cc1)c1cc2cccc3c2n1CCS3	GLP-1R inv ag inconclusive (no result: Tb PFK block, GLP-1R agonist)
COC(=O)c1ccc(NC(=O)CN(Cc2ccccc2)S(=O)(=O)c2ccc(Cl)cc2)cc1	Pin1 inh inconclusive, GLP-1R inv ag 8.91µM (no result: Tb PFK block, GLP-1R agonist)
CNCCCC1Sc2ccccc2Oc2ccccc21 (stereo not given)	GLP1R cytotox inconclusive, GLP-1R inv ag 5µM
COc1ccccc1-c1sc2ccccc2c1-c1ccc2c(c1)OCO2	GLP-1R inv ag 10µM
O=C(NCC1(c2ccccc2)CCCC1)c1ccccc1Br	GLP-1R inv ag 10µM
c1ccc2oc(C3=NNC(=NC4CC4)SC3)cc2c1	GLP1R cytotox inconclusive, GLP-1R inv ag 8.9µM
COc1ccc(N2CCN(C(=O)c3ccc4c(c3)CCN4S(=O)(=O)c3ccccc3)CC2)cc1	GLP-1R inv ag inconclusive
COc1ccc(NC(=O)C(c2ccccc2)N(C)C(=O)/C=C\c2ccc3c(c2)OCO3)cc1 (stereo not given)	GLP-1R inv ag inconclusive (no result: Tb PFK block, GLP-1R agonist)
C=C[C@@H]1c2cc(C)ccc2N(S(=O)(=O)c2ccc(C)cc2)[C@H](c2ccccc2)C1(C#N)C#N	none
CNCCC=C1c2ccccc2C=Cc2ccccc21	GLP-1R inv ag 5µM (no result: Tb PFK block)
CN(C)S(=O)(=O)c1cccc(NC(=S)NC2CCCCC2)c1	GLP-1R inv ag 11.2µM
O=C(N1CCCCC1)N1CCN(C(c2ccccc2)c2ccccc2)CC1	GLP-1R inv ag 5.01µM
Cc1ccc(Nc2c3c(nc4nncn24)CCC3)c(C)c1	none (no result: Tb PFK block, GLP-1R agonist)
CC1CCN(CC(=O)Nc2ccc(N3CCCCCC3)cc2)CC1	GLP-1R inv ag 2.8µM
Cc1ccc(NC(=O)Cn2ccn(Cc3ccc(Cl)cc3)c(=O)c2=O)cc1C	none (no result: Tb PFK block, GLP-1R agonist)
Cc1ccc(C(=O)NCCc2ccc(Cl)cc2)cc1-n1c(C)nc2cccnc21	none (no result: Tb PFK block, GLP-1R agonist)
Cc1ccc(C)c(NC(=O)c2ccc(CN3CC(=O)N4CCCCC4C3=O)cc2)c1 (stereo not given)	none (no result: Tb PFK block, GLP-1R agonist)
CCCCOc1ccccc1NC(=O)CC1Sc2ccccc2NC1=O (stereo not given)	none (no result: Tb PFK block)
CCNc1nc(NC(C)(C)C)nc(SC(C(C)=O)C(C)=O)n1	GLP-1R inv ag 8.9µM
CCCC(=O)Oc1c(S(=O)(=O)c2ccc(C)cc2)c(C)nn1C(C)(C)C	GLP1R cytotox inconclusive, GLP-1R inv ag 5.6µM
N#CC(C#N)=NNc1ccc(S(=O)(=O)N2CCCCC2)cc1	GLP1R cytotox inconclusive, GLP-1R inv ag 1.3µM
